VACV Venus inh: vaccinia inhibition (Venus reporter); 0.46% of 330,000 active; Vaccinia virus Venus reporter expression, fluorescence; Potency, µM (doses to about 36.5 µM), for inactives: top-dose activity change, negative = inhibition, actives largely listed as inhibitors; calls by dose curve; tested in A549 cells; note: potency is the fitted concentration of half-maximal effect; nearly all actives have a fitted effect of over 30% in size
Vaccinia mCherry: inhibitors of vaccinia virus infection (mCherry reporter signal) | Vaccinia virus mCherry reporter infection, fluorescence | Potency, µM (highest dose often 36.5 µM), for the others: at the highest dose activity change, negative = inhibition, actives largely listed as inhibitors | 0.63% of 310,000 active | AID 720579; calls by dose curve; tested in A549 cells; note: potency is the fitted concentration of half-maximal effect; nearly all actives have a fitted effect of over 35% in size
HCV inhibitor: blocks hepatitis C virus | Huh7.5.1 HCVcc-Cre infection, luciferase reporter, 44 h | 3.4% of 340,000 active | Potency, µM (top dose mostly 41.8 µM), without a hit: at the top dose activity change, negative = inhibition, most hits filed as inhibitors | AID 651820; active = well fitted inhibition curve with a large enough effect; inconclusive = small, poorly fitted or top-dose-only effect, or another doubt; inactive = no such curve, though single readings can be large or run the other way; note: potency is the fitted concentration of half-maximal effect
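Cells (1,000/well) were plated 4 h before compound, then infected with HCVcc-Cre virus (~0.5 moi). After 44 h further culture, infection was read as luciferase luminescence following a 15 min substrate incubation at room temperature.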
FMDV inh: blocks foot and mouth disease virus; FMDV antiviral cell-based qHTS; Potency, µM (highest dose often 57.9 µM), without a hit: at the top dose activity change, negative = inhibition, usual class: inhibitors; 1.2% of 410,000 active; calls by dose curve; tested in HEK293T cells; note: read-out not given here; potency is the fitted concentration of half-maximal effect; nearly all actives have a fitted effect of over 45% in size
HCMV inh: inhibitors of human cytomegalovirus | AID 1259415 | activity change, negative = inhibition, % at 57.5 µM | 4.5% of 410,000 active | HFF cells, HCMV-luciferase reporter, 72 h; hits give low values; in the data active = activity change below about -60%; inconclusive = no clear call, values can overlap the other calls; inactive = above about -39%
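After 16 h attachment at 37C, HFF cells received test compound and HCMV-luciferase (1 PFU/cell); reporter luminescence read 72 h later, data normalized against buffer-only and known inhibitor Salinomycin.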
Numbers without * were called inactive; i = inactive; ? = inconclusive; . = no result given; + = active, no number; ! = not confirmed by another sample; [ ] = dose if it differs, or a comment. Most compounds without a hit are left out; they make up all but 7.3% or so of the library. % is set by controls: 0 for no effect and ±100 for the full control effect.

SMILES	VACV Venus inh	Vaccinia mCherry	HCV inhibitor	FMDV inh	HCMV inh
CC(C)c1oc(=O)cc2c1[C@@H](O)[C@H]1OC(=O)[C@@]3(C)CC[C@@H](O)[C@@]2(C)C13 (some centres not stated)	4µM*	?	?	?	-97*
O=C(NNc1c(Cl)cccc1Cl)c1sccc1Cl	-20%	-7%	12%	4%	-75*
COc1ccc(CNC(=O)C2CCCN(S(=O)(=O)N3CCC(C)CC3)C2)c(OC)c1 (configuration not stated)	-20%	-2%	-3%	7%	+
C/C(=C\C(=O)c1ccccc1)NNC(=O)c1ccc(Cl)cc1	17%	i	22%	2%	-73*
CC(C)=CCc1cc([C@@H]2COc3c(ccc4c3C=CC(C)(C)O4)C2)c(O)cc1O	?	?	?	?	-106*
COc1cc2c(ccc3c4cc(OC)c(OC)cc4c[n+](C)c23)cc1O	-9%	-15%	?	10%	-100*
O=C(OCc1cc(=O)n2nc(C3CC3)sc2n1)c1ccc(NC(=O)c2ccccc2Cl)cc1	-6%	?	.	20µM*	-16
COc1ccc2c3c(n(C)c2c1)[C@H](CO)N(C(=O)Cc1ccccc1)CC31CCN(C(=O)Cc2ccccc2)CC1	.	.	.	.	24
CCn1c(CNC(=O)c2ccco2)nnc1SCC(=O)c1ccccc1	-1%	-1%	23%	6%	-62*
Cc1scc(C(=O)NNC(=S)NCC2CCCO2)c1-c1ccccc1 (configuration not stated)	-13%	-1%	12%	-18%	-62*
O=C(Nc1ccccn1)c1ccc(-c2ccccc2)cc1	-14%	7%	10µM*	-68%	-78*
C[C@@H]1CN(S(=O)(=O)C(C)(C)C)[C@H](CCO)/C1=C\CCO	.	.	.	.	16
Cc1ccc(CCNC(=O)CN2C(=O)COc3ccc(S(=O)(=O)N4CCCC4)cc32)cc1	-16%	i	.	-7%	-87*
Cc1ccc(S(=O)(=O)N(C)C[C@@H]2OCc3ccccc3-c3c(n(C)c4ccccc34)C(=O)N([C@H](C)CO)C[C@@H]2C)cc1	?	-14%	.	-13%	-60*
Cc1c2ccccc2nc2c(F)c(N(C)C)c(F)c(F)c12	32%	-8%	-26%	36%	16
COC(=O)c1sccc1S(=O)(=O)N(CC(=O)Nc1c(C)cccc1C)c1ccc(C)c(C)c1	-4%	-11%	.	4%	-10
CC(N)CCCP(=O)(O)O (configuration not stated)	-7%	-1%	.	12%	.
CC(=O)N1c2ccc(S(=O)(=O)N3CCCCCC3)cc2CC1C(=O)NCc1ccccc1F (configuration not stated)	-18%	-18%	.	-16%	-12
Cc1ccc(Cl)cc1N1CCN(CCNC(=O)Nc2ccc(Cl)cc2)CC1	-19%	-17%	.	?	-90*
CC(C)N1CCc2c(sc(NC(=O)Cc3ccccc3)c2C(N)=O)C1	-10%	-7%	-17%	?	-2
Cc1cc(NS(=O)(=O)c2ccc(NS(=O)(=O)c3ccc(CC(C)C)cc3)cc2)nc(C)n1	-15%	i	4µM*	69%	?
COc1ccc(N2CC(c3nc(-c4ccccc4C)no3)CC2=O)cc1Cl (configuration not stated)	9%	-4%	.	-15%	21
CCOC(=O)N1CCC(NC(=O)c2ccc3c(c2)N(Cc2cc(C)ccc2C)C(=O)c2ccccc2S3=O)CC1 (configuration not stated)	-26%	-19%	.	?	-13
Cc1cccc(NC(=O)N2CCN(Cc3ccc4c(c3)OCO4)CC2)c1C	.	.	13%	-21%	-75*
Cc1ccccc1NC1=C/C(=N\S(=O)(=O)c2cccs2)c2ccccc2C1=O	.	.	3.5µM*	10µM*	-106*
SMILES	VACV Venus inh	Vaccinia mCherry	HCV inhibitor	FMDV inh	HCMV inh
CCCSc1nc(C)c2cc(C)cc(C)c2n1	-18%	-20%	1%	4%	7
O=C(NCCOc1ccccc1Cl)c1cccc2c1C(=O)c1ccc(Cl)cc1S2(=O)=O	?	-15%	9%	1%	10
Cc1ccc(C(=O)N2N=C(c3ccc(Br)cc3)CC2c2ccccc2O)cc1 (configuration not stated)	?	-26%	?	23%	-62*
CCOC(=O)c1sc(NC(=O)c2cccc(S(=O)(=O)N3CCc4ccccc43)c2)c(C#N)c1C	.	.	10µM*	?	-99*
C[C@@H]1CC=C[C@H]2[C@H]1C(=O)N(Cc1ccccc1)[C@H]2c1ccc2ccccc2c1	-15%	?	17%[8.37 µM]	?	-36
Cc1ccc2c(/C=C/c3ccc(N(C)C)cc3)ccnc2c1	25%	14%	.	.	.
Cc1[nH]n(-c2ncc(-c3ccccc3)s2)c(=O)c1C(c1ccc(Cl)cc1)C(C#N)C#N (configuration not stated)	-13%	-19%	0%	20µM*	-2
O=C(Nc1cccc(Cl)c1)N1CCN2C(=O)c3ccccc3C12c1ccccc1 (configuration not stated)	?	?	?	?	26
NC(Cc1ccc(F)cc1)c1csc(Nc2ncccn2)n1 (configuration not stated)	7.9µM*	7.1µM*	.	-19%	-18
O=C(NCCc1ccccc1)c1cc(Sc2ccc(F)cc2F)nc2ccccc12	-15%	-2%	.	-17%	1
COc1ccc(Nc2nc3ccc(C)cc3n3cnnc23)cc1Cl	.	.	.	.	-22
